Results reported in ChEMBL document CHEMBL4513139, “CO-ADD screening of University of Strathclyde (UK) compounds”.
Entries with a potency or affinity are not part of this list.

tested on: Staphylococcus aureus; conditions: Concentration 32 ug.mL-1; ASSAY_TEST Inhibition of Bacterial Growth; detection method Absorption (OD600); MEDIA CAMHB; plate type 384well; NBS; CORNING #3640; time 18 hr

Row | SMILES | Inhibition [%]
1 | Cn1cc(NC(=O)c2cc(NC(=O)c3ccc(/C=C/c4cccc(F)c4)cc3)cn2C)cc1C(=O)NCCN1CCOCC1.O=C(O)C(F)(F)F | 33.99
2 | CC(C)CCc1sc(NC(=O)c2cc(NC(=O)c3ccc(/C=C/c4cc5ccccc5nc4Cl)cc3)cn2C)nc1C(=O)NCCN1CCOCC1.O=C(O)C(F)(F)F | 1.02
3 | COc1cccc(C(=N)Nc2cc(C(=O)Nc3cc(C(=O)NCCC(=N)N)n(C)c3)n(C)c2)c1.O=C(O)C(F)(F)F.O=C(O)C(F)(F)F | 96.74
4 | COC(=O)c1ccc(C(=O)Nc2cc(C(=O)Nc3cc(C(=O)NCCC(=N)N)n(C)c3)n(C)c2)cc1.O=C(O)C(F)(F)F | 12.34
5 | CC(C)n1cc(NC(=O)c2cc(NC(=O)c3cc(NC=O)cn3C(C)C)cn2C)cc1C(=O)NCCCN(C)C.O=C(O)C(F)(F)F | 2.98
6 | Cc1ncc(CNc2cccc(F)c2)c(N)n1 | 13.69
7 | COc1ccc(CC(=O)Nc2cc(C(=O)Nc3cc(C(=O)Nc4cn(CCCN(C)C)cn4)n(C)c3)n(C)c2)cc1.O=C(O)C(F)(F)F | 6.27
8 | Cn1cc(NC(=O)c2cc(NC(=O)c3sc(N)nc3C(F)(F)F)cn2C)cc1C(=O)NCCC(=N)N.O=C(O)C(F)(F)F | -17.29
9 | Cc1ncc(CNc2ccc(F)cc2)c(N)n1 | 25.09
10 | COc1cccc(/C=C/c2ccc(C(=O)Nc3cc(C(=O)Nc4cc(C(=O)NCCN(C)C)n(C)c4)n(C)c3)cc2)c1.O=C(O)C(F)(F)F | 98.95
11 | CC(=O)Nc1cc(C(=O)Nc2cc(C(=O)Nc3cc(C(=O)NCCCN(C)C)n(C)c3)n(C)c2)n(C)c1.O=C(O)C(F)(F)F | 20.29
